Experiment [1] is described as follows: Confirmation and Secondary Assay for Modulators of Hemoglobin Beta Chain Splicing at IVS2 654 locus (AID 910). Further: % of control where 0% means no effect. In outline:
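HeLa cells stably carrying EGFP interrupted by mutant beta-globin IVS2-654 intron (CMV-driven) were treated with compound for 2 days at 37C; corrected splicing was scored as total peak GFP intensity per well (488 nm excitation, 500-520 nm emission).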

Experiment [2] can be described thus: Confirmation and Secondary Assay for Modulators of Hemoglobin Beta Chain Splicing at IVS2 705 locus (AID 930).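 Further: HeLa cells stably expressing the EGFP-705 splicing reporter; GFP fluorescence per well restored by corrected splicing of the IVS2-705 intron in EGFP; % of control where 0% means no effect.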 In outline: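 HeLa cells stably carrying EGFP interrupted by mutant beta-globin intron 2 (IVS2-705) treated 2 days at 37C with compound; 500 nM antisense PNA as control. Correct splicing read as total peak GFP intensity per well by laser-scanning cytometry.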

Experiment [3] can be described thus: qHTS Assay for Lipid Storage Modulators (AID 1519; calls by dose curve; on activity change, negative = inhibition: on the % scale 0 is the no-effect control and ±100 the full control effect). To be noted: Drosophila S3 cells, BODIPY lipid droplet/cell ratio, laser cytometry, cells loaded with oleic acid. In short, it runs like this:
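Cells seeded at 5,000 per well were treated with compounds over a concentration series and loaded with oleic acid (400 uM, as added). Lipid droplet fluorescence (488 nm excitation, 500-530 nm channel) was read by laser-scanning cytometry and normalized to 20 uM Triacsin C.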
Background: Quantitative high-throughput screening tests each substance at several concentrations.

A short description of experiment [4]: Confirmatory screen GU Rhodamine qHTS for Zika virus inhibitors qHTS (AID 1347157). Further: potency means the concentration at half of the fitted maximal effect; nearly all actives have a fitted effect of over 70% in size. In short, it runs like this: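 Unlinked NS2B/NS3, 25 nM; Rhod110 peptide, 1.5 microM; compounds, up to 114 microM. Reaction run 15 min at RT in 10 mM Tris-HCl pH 8.0, 0.01% Tween 20; kinetic fluorescence change fitted with a 4-parameter Hill model.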
Experiment [5] is described as follows: ZIKV-mCherry secondary qHTS for Zika virus inhibitors (AID 1347158). Further: top concentration of the series differs between compounds. In short, it runs like this:
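After overnight seeding at 37 °C, Vero cells receive compound and then ZIKV-mCherry (MOI 1). Following 48-72 h infection, cells are fixed, counterstained with Hoechst, and imaged; percent infected cells is derived from an mCherry intensity cut-off of 450 RFU.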

Experiment [6] in a line: Confirmatory screen NINDS Rhodamine qHTS for Zika virus inhibitors (AID 1347161). Further: potency means the concentration at half of the fitted maximal effect; nearly all actives have a fitted effect of over 60% in size. In short, it runs like this:
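Rhodamine110-peptide cleavage (1.5 µM substrate) by 25 nM linked NS2B-NS3 enzyme at pH 8.0 (Tris, Tween 20), after 15 min RT preincubation with compounds; 15-min fluorescence change normalized to controls and Hill-fitted.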

Experiment [7] deals with Zika virus NS2B-NS3 protease (linked construct). In words: 384 well plate NINDS Rhodamine confirmatory qHTS for Zika virus inhibitors (AID 1347164). Further: potency means the concentration at half of the fitted maximal effect; nearly all actives have a fitted effect of over 65% in size. In outline:
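Compounds are incubated about 15 minutes with linked protease (5, 30 or 60 nM final). Rhodamine 110-tagged Ac-LKRR substrate (10 microM final) is added and fluorescence measured after 25 minutes.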

Experiment [8] can be described thus: Tertiary RLuc qRT-PCR qHTS assay for Zika virus inhibitors (AID 1347169). Further: top concentration of the series differs between compounds; on the % scale 0 is the no-effect control and ±100 the full control effect; nearly all actives have a fitted effect of over 55% in size. In short, it runs like this:
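Orthogonal cell-based infection assay using recombinant ZIKV-RLuc (Cambodian) in Vero cells; compound added prior to virus at MOI 1-2. Incubation lasts 48-72 hrs at 37 degrees C before live-cell Renilla substrate is added and luminescence measured.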
In general terms: Quantitative PCR measures a nucleic acid by following its amplification.

Records with an inconclusive call do not appear. The source made the active and inactive calls. Unless noted, the call rests on the fitted dose curve; in most records, active means well fitted curve in the direction sought with a large enough effect; inconclusive means small, poorly fitted or top-dose-only effect, or another doubt; inactive means no such curve, though single readings can be large; an effect the other way counts as inactive or inconclusive.

Regarding `O=C(O[C@@H]1Cc2c(O)cc(O)cc2OC1c1ccc(O)c(O)c1)c1cc(O)c(O)c(O)c1` (stereo not given in full), the outcome in experiment [1] and in experiment [2] was inactive. Moreover, the activity change, negative = inhibition in experiment [3] (at 57.5 µM (top of the series)) was 6.43% (inactive). Moreover, the max response was -10% in experiment [3] (measured here: cell count channel max response) and -4.33% in experiment [3] (measured here: lipid channel max response). In addition, the results for the Potency in experiment [4], in experiment [6] and in experiment [7] were 35.5 µM (active), 14.1 µM (active) and 708 nM (active), respectively. For the same compound, the Potency entry in experiment [5] and in experiment [8] was “inactive” each time.
